According to PubChem BioAssay (EPA / NIEHS):
Where “and” joins values, the source holds several entries; their conditions need not be identical. Identical values can stand only once. Records with an inconclusive call do not appear. A structure can be active in one record and inactive in another. Calls of active or inactive are those of the source. How the source made its calls, unless noted: active means hit-call score of the fitted dose curve at least 0.9, where 1 is the maximum; inconclusive means response in the unintended direction; inactive means score below 0.9.

Experiments:
[1] = CPHEA_Stoker_NIS_Cytotoxicity: Cytotoxicity Assessment for CPHEA's Radioactive Iodide Uptake (RAIU) Assay for Sodium/Iodide Symporter (NIS) Inhibition, Stoker and Laws Labs (AID 2283897);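 on AC50: active means loss of ATP signal versus DMSO meaning cytotoxicity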
Method in brief: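 hNIS-HEK293T-EPA human kidney cells were exposed for 2 hours at room temperature to test chemicals (0.001–100uM, 0.5% final DMSO) in HEPES-buffered HBSS, pH 7.4. Viability was read as ATP content by luciferase bioluminescence, loss of signal versus DMSO.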

[2] = test system: Sodium/Iodide Symporter (NIS), SLC5A5 (gene 6528); experiment: CPHEA_Stoker_NIS_Inhibition_RAIU: CPHEA's Radioactive Iodide Uptake (RAIU) Assay for Sodium/Iodide Symporter (NIS) Inhibition, Stoker and Laws Labs (AID 2283841)
Method in brief: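 HEK293T cells stably expressing human NIS (hNIS-HEK293T-EPA) were exposed to test chemicals at 0.001–100uM (0.5% final DMSO) with 125I at a final 329pM in HBSS/10mM HEPES pH 7.4. After 2 hours at room temperature and ice-cold washes, intracellular 125I was counted as CPM and normalized to DMSO wells.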

[3] = ATG_M_32_XSP2: Attagene TRANS-FACTORIAL Multi-Species (XSP2) HepG2 Assay for M19 Transcription Factor (Internal Marker) (AID 2283826)
Method in brief: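 Read-out: fluorescent reporter mRNA fragments resolved by capillary electrophoresis after RT-PCR, gain-of-signal versus DMSO baseline. Cells were human HepG2 carrying transfected multi-reporter units, exposed 24 h. Medium contained 3 nM 6-alpha-fluorotestosterone plus 1.5 nM norgestrel.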

[4] = test system: frog Estrogen Receptor (ER2), gene 100174814; experiment: ATG_frER2_XSP2: Attagene TRANS-FACTORIAL Multi-Species (XSP2) HepG2 Assay for frog Estrogen Receptor (ER2) (AID 2283828)
Method in brief: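 HepG2 cells transiently transfected with multiplexed GAL4-UAS reporter units expressing chimeric frog ER2–Gal4 protein; reporter mRNA measured 24 h after chemical dosing by RT-PCR, fluorescent labeling and capillary electrophoresis. Gain-of-signal fitted relative to DMSO baseline.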

[5] = target: Peroxisome proliferator-activated receptor gamma (Homo sapiens) (UniProt P37231); experiment: ATG_hPPARg_XSP2: Attagene TRANS-FACTORIAL Multi-Species (XSP2) HepG2 Assay for human Peroxisome Proliferator-activated Receptor gamma (PPARg) (AID 2283829);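 further: actives raise reporter mRNA above DMSO so AC50 reflects PPARg activation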
Chain of Peroxisome proliferator-activated receptor gamma (Homo sapiens) (P37231 whole entry, looked up, the tested form may be a part): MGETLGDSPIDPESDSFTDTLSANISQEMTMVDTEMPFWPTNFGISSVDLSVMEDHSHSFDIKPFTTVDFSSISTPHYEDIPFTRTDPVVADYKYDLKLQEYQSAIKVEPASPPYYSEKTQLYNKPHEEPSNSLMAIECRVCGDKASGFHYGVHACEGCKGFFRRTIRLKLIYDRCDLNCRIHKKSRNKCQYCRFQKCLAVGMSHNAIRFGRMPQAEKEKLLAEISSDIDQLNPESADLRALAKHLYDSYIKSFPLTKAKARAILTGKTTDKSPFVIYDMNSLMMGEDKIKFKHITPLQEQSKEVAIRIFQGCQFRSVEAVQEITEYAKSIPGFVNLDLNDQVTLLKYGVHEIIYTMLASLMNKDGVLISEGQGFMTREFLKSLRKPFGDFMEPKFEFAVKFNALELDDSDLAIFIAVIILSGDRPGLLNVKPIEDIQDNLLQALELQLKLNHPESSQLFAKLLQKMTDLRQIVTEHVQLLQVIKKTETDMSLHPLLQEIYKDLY
Method in brief: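 Transient MRTU transfection, HepG2; TRANS format (exogenous NR-Gal4 chimeras). 24 h chemical exposure with 3 nM 6-alpha-fluorotestosterone and 1.5 nM norgestrel present. Readout: reporter mRNA via RT-PCR/CE fluorescence, up-direction vs DMSO.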

[6] = target: mouse Peroxisome Proliferator-activated Receptor gamma (PPARg), Pparg (gene 19016) (UniProt P37238); experiment: ATG_mPPARg_XSP2: Attagene TRANS-FACTORIAL Multi-Species (XSP2) HepG2 Assay for mouse Peroxisome Proliferator-activated Receptor gamma (PPARg) (AID 2283830);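 further: hits are gains in reporter mRNA above DMSO so AC50 marks activation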
Chain of mouse Peroxisome Proliferator-activated Receptor gamma (PPARg), Pparg (gene 19016) (P37238 whole entry, looked up, the tested form may be a part): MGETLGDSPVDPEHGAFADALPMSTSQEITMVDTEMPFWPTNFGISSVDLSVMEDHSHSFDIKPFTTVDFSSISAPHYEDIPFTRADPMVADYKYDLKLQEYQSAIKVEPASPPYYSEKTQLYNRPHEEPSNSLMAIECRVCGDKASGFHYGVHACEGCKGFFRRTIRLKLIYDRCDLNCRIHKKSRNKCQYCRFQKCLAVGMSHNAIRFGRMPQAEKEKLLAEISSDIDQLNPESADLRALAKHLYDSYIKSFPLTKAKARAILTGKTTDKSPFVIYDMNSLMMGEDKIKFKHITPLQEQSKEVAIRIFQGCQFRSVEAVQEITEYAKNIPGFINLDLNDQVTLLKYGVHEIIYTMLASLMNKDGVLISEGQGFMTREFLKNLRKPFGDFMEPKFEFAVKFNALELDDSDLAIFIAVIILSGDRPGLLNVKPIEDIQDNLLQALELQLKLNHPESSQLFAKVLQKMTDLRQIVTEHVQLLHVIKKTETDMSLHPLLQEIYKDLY
Method in brief: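 HepG2 cells transiently transfected with GAL4-UAS reporter units for chimeric NR-Gal4 proteins including mouse PPARg, exposed 24 h; medium contained 3 nM 6-alpha-fluorotestosterone and 1.5 nM norgestrel. Reporter mRNA quantified by RT-PCR, HpaI digestion and capillary electrophoresis, vs DMSO.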

[7] = target: Nuclear receptor subfamily 1 group I member 2 (Mus musculus) (UniProt O54915); experiment: ATG_mPXR_XSP2: Attagene TRANS-FACTORIAL Multi-Species (XSP1) HepG2 Assay for mouse Pregnane X Receptor (PXR) (AID 2283831)
Chain of Nuclear receptor subfamily 1 group I member 2 (Mus musculus) (O54915 whole entry, looked up, the tested form may be a part): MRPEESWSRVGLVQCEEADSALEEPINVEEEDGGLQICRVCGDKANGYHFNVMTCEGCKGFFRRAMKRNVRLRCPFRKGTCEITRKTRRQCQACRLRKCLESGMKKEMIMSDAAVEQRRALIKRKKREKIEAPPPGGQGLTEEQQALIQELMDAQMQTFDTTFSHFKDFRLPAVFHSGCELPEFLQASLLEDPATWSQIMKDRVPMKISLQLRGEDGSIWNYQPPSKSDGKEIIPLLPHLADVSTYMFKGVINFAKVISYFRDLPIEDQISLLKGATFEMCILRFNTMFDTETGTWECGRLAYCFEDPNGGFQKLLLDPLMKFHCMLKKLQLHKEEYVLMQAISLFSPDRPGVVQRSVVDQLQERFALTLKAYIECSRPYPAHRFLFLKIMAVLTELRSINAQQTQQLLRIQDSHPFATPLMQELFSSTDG
Method in brief: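 Transient HepG2 transfection, multiplexed GAL4-UAS reporters, NR-GAL4 chimeras. 24 h compound exposure. Readout: reporter mRNA, RT-PCR, fluorescent capillary electrophoresis; positive direction vs DMSO baseline.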

[8] = target: zebrafish Thyroid Hormone Receptor alpha (TRa), thraa (gene 30670) (UniProt Q98867); experiment: ATG_zfTRa_XSP2: Attagene TRANS-FACTORIAL Multi-Species (XSP1) HepG2 Assay for zebrafish Thyroid Hormone Receptor alpha (TRa) (AID 2283832);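 further: actives raise zebrafish TRa-Gal4 reporter transcript above DMSO baseline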
Chain of zebrafish Thyroid Hormone Receptor alpha (TRa), thraa (gene 30670) (Q98867 whole entry, looked up, the tested form may be a part): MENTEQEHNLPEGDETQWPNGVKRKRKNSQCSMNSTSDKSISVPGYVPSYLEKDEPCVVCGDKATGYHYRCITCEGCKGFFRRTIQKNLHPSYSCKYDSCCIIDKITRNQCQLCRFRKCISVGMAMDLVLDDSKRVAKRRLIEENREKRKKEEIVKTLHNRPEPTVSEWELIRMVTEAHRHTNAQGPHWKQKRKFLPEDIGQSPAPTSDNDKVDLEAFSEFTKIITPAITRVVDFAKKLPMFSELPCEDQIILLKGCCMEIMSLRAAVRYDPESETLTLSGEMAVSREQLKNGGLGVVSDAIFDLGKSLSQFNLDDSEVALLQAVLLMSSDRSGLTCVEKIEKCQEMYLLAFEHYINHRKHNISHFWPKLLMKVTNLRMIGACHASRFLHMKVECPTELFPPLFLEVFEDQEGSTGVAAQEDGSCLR
Method in brief: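 Chimeric receptor-Gal4 activity was assessed in transfected human liver HepG2 cells 24 h after dosing, using reporter transcript levels detected by RT-PCR and capillary electrophoresis. DMSO served as baseline.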

[9] = test system: zebrafish Peroxisome Proliferator-activated Receptor gamma (PPARg), gene 557037; experiment: ATG_zfPPARg_XSP2: Attagene TRANS-FACTORIAL Multi-Species (XSP2) HepG2 Assay for zebrafish Peroxisome Proliferator-activated Receptor gamma (PPARg) (AID 2283833);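 further: actives increase reporter signal over DMSO so AC50 reflects activation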
Method in brief: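 Transfect HepG2 with multiplexed GAL4-UAS reporter constructs; dose chemical 24 h; isolate RNA, reverse-transcribe, PCR-amplify, label and digest reporter products; resolve by capillary electrophoresis. Activity taken as increase over DMSO.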

[10] = test system: turtle Thyroid Hormone Receptor, alpha (TRa), gene 101949057; experiment: ATG_trTRa_XSP2: Attagene TRANS-FACTORIAL Multi-Species (XSP1) HepG2 Assay for turtle Thyroid Hormone Receptor, alpha (TRa) (AID 2283834);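 further: hits raise reporter mRNA over the DMSO baseline so AC50 marks activators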
Method in brief: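 Readout: reporter mRNA induction, fluorescence after RT-PCR, HpaI digestion and capillary electrophoresis. Transiently transfected HepG2, exogenous NR-Gal4 chimera driving GAL4-UAS reporter, 24 h compound exposure. Activity fitted upward relative to DMSO baseline.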

[11] = ATG_M_61_XSP2: Attagene TRANS-FACTORIAL Multi-Species (XSP2) HepG2 Assay for M61 Transcription Factor (Internal Marker) (AID 2283835; active means hit-call score of the fitted dose curve at least 0.9, where 1 is the maximum; inactive means score below 0.9;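 further: active means a rise in signal above the DMSO baseline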)
Method in brief: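 HepG2 cells transiently transfected with multiple GAL4-UAS reporter units; reporter mRNA measured 24 h after dosing by RT-PCR, fluorescent labelling and capillary electrophoresis. Medium contained 3 nM 6-alpha-fluorotestosterone and 1.5 nM norgestrel; internal marker, DMSO baseline.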

[12] = target: human Thyroid hormone Receptor alpha (TRa), THRA (gene 7067) (UniProt P10827); experiment: ATG_hTRa_XSP2: Attagene TRANS-FACTORIAL Multi-Species (XSP2) HepG2 Assay for human Thyroid hormone Receptor alpha (TRa) (AID 2283838)
Chain of human Thyroid hormone Receptor alpha (TRa), THRA (gene 7067) (P10827 whole entry, looked up, the tested form may be a part): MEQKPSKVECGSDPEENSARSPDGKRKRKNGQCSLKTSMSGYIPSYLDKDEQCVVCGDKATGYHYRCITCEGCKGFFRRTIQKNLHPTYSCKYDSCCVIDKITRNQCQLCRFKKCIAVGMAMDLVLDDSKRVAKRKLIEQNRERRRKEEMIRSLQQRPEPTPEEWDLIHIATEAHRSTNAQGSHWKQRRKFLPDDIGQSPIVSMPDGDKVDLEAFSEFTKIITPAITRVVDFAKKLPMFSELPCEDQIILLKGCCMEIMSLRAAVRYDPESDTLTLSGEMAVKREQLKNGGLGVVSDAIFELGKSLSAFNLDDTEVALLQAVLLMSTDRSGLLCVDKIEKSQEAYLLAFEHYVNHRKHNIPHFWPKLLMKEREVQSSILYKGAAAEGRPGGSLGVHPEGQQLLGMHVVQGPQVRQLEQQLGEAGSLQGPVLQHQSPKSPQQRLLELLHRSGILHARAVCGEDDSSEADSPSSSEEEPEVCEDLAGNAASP
Method in brief: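 HepG2 cells transiently transfected with multiplexed GAL4-UAS reporter units and exogenous NR-GAL4 chimeras; 24 h chemical exposure with 3 nM 6-alpha-fluorotestosterone and 1.5 nM norgestrel present. Reporter mRNA measured by RT-PCR, FAM labelling, HpaI digestion, capillary electrophoresis; gain-of-signal versus DMSO.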

[13] = target: frog Thyroid hormone Receptor alpha (TRa), thra-a (gene 397942) (UniProt P15204); experiment: ATG_frTRa_XSP2: Attagene TRANS-FACTORIAL Multi-Species (XSP2) HepG2 Assay for frog Thyroid hormone Receptor alpha (TRa) (AID 2283839);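 on AC50: AC50 reflects induction of frog TRa-driven reporter mRNA above DMSO baseline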
Chain of frog Thyroid hormone Receptor alpha (TRa), thra-a (gene 397942) (P15204 whole entry, looked up, the tested form may be a part): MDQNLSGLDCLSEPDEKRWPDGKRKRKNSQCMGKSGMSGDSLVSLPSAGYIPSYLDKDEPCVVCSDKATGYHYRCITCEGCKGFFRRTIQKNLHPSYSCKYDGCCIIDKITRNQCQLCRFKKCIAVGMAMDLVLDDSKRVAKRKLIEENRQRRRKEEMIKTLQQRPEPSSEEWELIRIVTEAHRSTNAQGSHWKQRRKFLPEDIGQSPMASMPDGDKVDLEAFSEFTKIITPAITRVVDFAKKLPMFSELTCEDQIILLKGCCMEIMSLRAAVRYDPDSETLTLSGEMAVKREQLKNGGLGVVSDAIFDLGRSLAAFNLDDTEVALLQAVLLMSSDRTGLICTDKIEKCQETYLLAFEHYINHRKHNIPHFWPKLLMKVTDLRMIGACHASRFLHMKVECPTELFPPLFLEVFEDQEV
Method in brief: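 Read-out: fluorescent reporter-transcript fragments resolved by capillary electrophoresis after RT-PCR and HpaI cut. Human HepG2 liver cells carry a transfected frog TRα-Gal4 chimera driving a UAS reporter; 24 h exposure, DMSO baseline, positive-direction fit.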

[14] = test system: zebrafish Androgen Receptor (AR), gene 100005148; experiment: ATG_zfAR_XSP2: Attagene TRANS-FACTORIAL Multi-Species (XSP2) HepG2 Assay for zebrafish Androgen Receptor (AR) (AID 2283825);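 further: hits raise reporter mRNA above DMSO so AC50 reflects agonist-type gain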
Method in brief: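 Zebrafish AR–GAL4 chimera transiently expressed with GAL4-UAS reporter in HepG2 cells, co-stimulated with 3 nM 6-alpha-fluorotestosterone and 1.5 nM norgestrel; 24 h dosing, reporter mRNA read by RT-PCR/capillary electrophoresis versus DMSO.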

[15] = target: zebrafish Thyroid Hormone Receptor beta (TRb), thrb (gene 30607) (UniProt Q9PVE4); experiment: ATG_zfTRb_XSP2: Attagene TRANS-FACTORIAL Multi-Species (XSP1) HepG2 Assay for zebrafish Thyroid Hormone Receptor beta (TRb) (AID 2283836)
Chain of zebrafish Thyroid Hormone Receptor beta (TRb), thrb (gene 30607) (Q9PVE4 whole entry, looked up, the tested form may be a part): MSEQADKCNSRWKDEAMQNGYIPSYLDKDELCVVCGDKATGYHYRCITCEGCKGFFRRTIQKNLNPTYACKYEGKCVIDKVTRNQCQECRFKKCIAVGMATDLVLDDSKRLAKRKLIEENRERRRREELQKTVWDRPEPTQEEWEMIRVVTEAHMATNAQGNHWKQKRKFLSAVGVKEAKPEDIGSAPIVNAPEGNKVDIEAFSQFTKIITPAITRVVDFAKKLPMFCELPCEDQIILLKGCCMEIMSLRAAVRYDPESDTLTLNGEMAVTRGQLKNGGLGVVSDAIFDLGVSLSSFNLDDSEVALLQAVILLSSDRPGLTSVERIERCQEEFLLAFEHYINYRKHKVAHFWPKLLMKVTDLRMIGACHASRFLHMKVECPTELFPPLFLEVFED
Method in brief: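 Fluorescence of labelled reporter cDNA fragments, separated by capillary electrophoresis, gives mRNA induction from exogenous NR-Gal4 chimeras in transiently transfected HepG2 cells after 24 h dosing; 3 nM 6-alpha-fluorotestosterone and 1.5 nM norgestrel included in the run.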

[16] = target: human Thyroid hormone Receptor beta (TRb), THRB (gene 7068) (UniProt P10828); experiment: ATG_hTRb_XSP2: Attagene TRANS-FACTORIAL Multi-Species (XSP2) HepG2 Assay for human Thyroid hormone Receptor beta (TRb) (AID 2283840);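 further: actives raise reporter mRNA so potency reflects agonist-like gain of signal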
Chain of human Thyroid hormone Receptor beta (TRb), THRB (gene 7068) (P10828 whole entry, looked up, the tested form may be a part): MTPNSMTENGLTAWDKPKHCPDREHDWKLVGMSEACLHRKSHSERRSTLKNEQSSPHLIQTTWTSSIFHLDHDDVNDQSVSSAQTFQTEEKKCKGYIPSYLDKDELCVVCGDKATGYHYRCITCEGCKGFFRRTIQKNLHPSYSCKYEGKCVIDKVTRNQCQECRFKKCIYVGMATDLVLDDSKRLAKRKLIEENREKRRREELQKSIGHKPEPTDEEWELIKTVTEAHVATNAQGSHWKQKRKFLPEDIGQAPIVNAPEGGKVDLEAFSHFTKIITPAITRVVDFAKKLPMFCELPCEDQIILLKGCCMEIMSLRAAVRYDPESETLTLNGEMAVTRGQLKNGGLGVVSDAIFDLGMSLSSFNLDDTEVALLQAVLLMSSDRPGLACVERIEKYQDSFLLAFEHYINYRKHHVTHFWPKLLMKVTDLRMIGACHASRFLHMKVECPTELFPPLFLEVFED
Method in brief: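 Read-out: reporter mRNA induction (RT-PCR, 6-FAM labeling, capillary electrophoresis), gain-of-signal relative to DMSO baseline. Transiently transfected HepG2 TRANS multiplex (NR-Gal4 chimeras, GAL4-UAS reporters), 24 h chemical exposure; medium contained 3 nM 6-alpha-fluorotestosterone plus 1.5 nM norgestrel.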

[17] = target: Estrogen receptor (Homo sapiens) (UniProt P03372); experiment: ATG_hERa_XSP2: Attagene TRANS-FACTORIAL Multi-Species (XSP2) HepG2 Assay for human Estrogen Receptor (ERa) (AID 2283827)
Chain of Estrogen receptor (Homo sapiens) (P03372 whole entry, looked up, the tested form may be a part): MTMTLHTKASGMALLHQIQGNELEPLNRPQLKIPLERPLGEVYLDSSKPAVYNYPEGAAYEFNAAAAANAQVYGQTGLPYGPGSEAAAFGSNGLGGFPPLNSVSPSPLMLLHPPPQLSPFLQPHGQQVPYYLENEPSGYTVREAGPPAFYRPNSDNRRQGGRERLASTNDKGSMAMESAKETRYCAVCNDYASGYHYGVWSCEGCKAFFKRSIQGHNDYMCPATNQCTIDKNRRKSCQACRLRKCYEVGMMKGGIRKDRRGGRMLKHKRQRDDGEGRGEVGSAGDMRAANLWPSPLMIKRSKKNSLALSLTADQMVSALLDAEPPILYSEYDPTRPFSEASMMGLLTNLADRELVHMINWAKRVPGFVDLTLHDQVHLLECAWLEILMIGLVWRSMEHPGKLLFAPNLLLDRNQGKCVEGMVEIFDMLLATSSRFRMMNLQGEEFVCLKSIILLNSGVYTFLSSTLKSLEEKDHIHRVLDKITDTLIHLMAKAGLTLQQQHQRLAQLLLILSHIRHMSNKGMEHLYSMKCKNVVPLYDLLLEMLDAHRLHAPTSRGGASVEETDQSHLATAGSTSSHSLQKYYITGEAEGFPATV
Method in brief: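 HepG2 cells transiently transfected with multiplexed GAL4-UAS reporters driven by chimeric receptor-Gal4 proteins, dosed 24 h with 3 nM 6-alpha-fluorotestosterone and 1.5 nM norgestrel present. Reporter mRNA by RT-PCR and capillary electrophoresis; gain-of-signal fit versus DMSO.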

[18] = test system: frog Androgen Receptor (AR), gene 399456; experiment: ATG_frAR_XSP2: Attagene TRANS-FACTORIAL Multi-Species (XSP2) HepG2 Assay for frog Androgen Receptor (AR) (AID 2283824);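 further: actives raise reporter signal above DMSO so AC50 reflects agonist-like induction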
Method in brief: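 HepG2 cells transiently transfected with GAL4-UAS reporter units and frog (Xenopus laevis) AR-Gal4 chimera; reporter mRNA measured 24 h after dosing by RT-PCR and capillary electrophoresis. Gain of signal fitted relative to DMSO baseline.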

Measured: AC50

N#Cc1cc(Br)c(O)c(Br)c1
inactive: [1]

CCON=C(CC)C1=C(O)CC(c2c(C)cc(C)cc2C)CC1=O (stereo not drawn)
inactive: [2] | [1]

CCCCNC(=O)OCC#CI
inactive: [3] | [4] | [7] | [8] | [9] | [11] | [12] | [1]
active: [5] 10.6 µM | [6] 25.6 µM | [10] 25.5 µM | [13] 100 µM | [2] 9.77 µM

CCc1nn(C)c(C(=O)NCc2ccc(C(C)(C)C)cc2)c1Cl
active: [2] 2.5 µM | [1] 9.92 µM

CS/C(C)=N/OC(=O)N(C)SN(C)C(=O)O/N=C(\C)SC
inactive: [2] | [1]

CO/C=C(/C(=O)OC)c1ccccc1Oc1cc(Oc2ccccc2C#N)ncn1
inactive: [14] | [5] | [8] | [9] | [10] | [11] | [15] | [16] | [2]
active: [7] 0.545 µM

CCOc1cc(Oc2ccc(C(F)(F)F)cc2Cl)ccc1[N+](=O)[O-]
active: [2] 22.1 µM

COC(=O)N(OC)c1ccccc1COc1ccn(-c2ccc(Cl)cc2)n1
active: [17] 2.64 µM | [5] 1.15 µM | [6] 1.43 µM | [7] 2.7 µM | [12] 2.63 µM
inactive: [3] | [8] | [9] | [10] | [11] | [15] | [13] | [16] | [2] | [1]

CC1COC(Cn2cncn2)(c2ccc(Oc3ccc(Cl)cc3)cc2Cl)O1 (stereo not drawn)
active: [2] 11.5 µM | [1] 29 µM

C=CC1(C)OC(=O)N(c2cc(Cl)cc(Cl)c2)C1=O (stereo not drawn)
inactive: [3] | [4] | [9] | [10] | [11] | [15] | [13] | [16] | [2] | [1]
active: [17] 3.58 µM | [5] 36.6 µM | [6] 29.5 µM | [7] 31.2 µM | [8] 25.6 µM | [12] 100 µM

COC(=O)C(C)Oc1ccc(Oc2ccc(Cl)cc2Cl)cc1 (stereo not drawn)
inactive: [2] | [1]

CCOC(=O)CC(SP(=S)(OC)OC)C(=O)OCC (stereo not drawn)
inactive: [2] | [1]

Cc1ccc(-c2c(Cl)nc(C#N)n2S(=O)(=O)N(C)C)cc1
inactive: [2] | [1]

C=CCC1=C(C)C(OC(=O)C2C(C=C(C)C)C2(C)C)CC1=O (stereo not drawn)
inactive: [2] | [1]
active: [2] 34 µM and 50 µM | [1] 1.04 µM and 50 µM

COP(=S)(OC)Oc1nc(Cl)c(Cl)cc1Cl
inactive: [4] | [7] | [8] | [10] | [11] | [15] | [12] | [13] | [16] | [2] | [1]
active: [18] 29.7 µM | [17] 31.8 µM | [5] 4.74 µM | [6] 6.11 µM

Cc1c(F)c(F)c(COC(=O)C2C(/C=C(\Cl)C(F)(F)F)C2(C)C)c(F)c1F (stereo not drawn)
inactive: [2] | [1]

COc1ccc(C(c2ccc(OC)cc2)C(Cl)(Cl)Cl)cc1
active: [17] 12.1 µM | [4] 99.5 µM | [7] 27.8 µM
inactive: [3] | [5] | [6] | [8] | [9] | [10] | [11] | [15] | [12] | [2] | [1]

N#Cc1nn(-c2c(Cl)cc(C(F)(F)F)cc2Cl)c(N)c1S(=O)C(F)(F)F (stereo not drawn)
active: [2] 26.8 µM
inactive: [1]

CCCC1COC(Cn2cncn2)(c2ccc(Cl)cc2Cl)O1 (stereo not drawn)
inactive: [3] | [9] | [10] | [11] | [12] | [16] | [2] | [1]
active: [4] 32.5 µM | [5] 67.2 µM | [6] 100 µM | [7] 3.79 µM

N#CC(CCc1ccc(Cl)cc1)(Cn1cncn1)c1ccccc1 (stereo not drawn)
active: [2] 76 µM | [1] 60.2 µM

CCOC(=O)C(Cl)Cc1cc(-n2nc(C)n(C(F)F)c2=O)c(F)cc1Cl (stereo not drawn)
inactive: [2] | [1]
